Values of other authors as cited in publication PMC11062922 (Nature Chemical Biology, 2023).

Experiments:
[1] = system: JAK1(JH2domain-pseudokinase)
[2] = system: JAK2(JH1domain-catalytic)
[3] = system: RSK1(Kin.Dom.1-N-terminal)
[4] = system: RSK3(Kin.Dom.1-N-terminal)
[5] = system: TYK2(JH2domain-pseudokinase)

Measured: KINOMEScan

COc1cc(Nc2ncc3c(C)nc(-c4cc5ccccc5[nH]4)n3n2)cc(OC)c1OC [GW869516X]
active: AMPK-alpha1 89% | AMPK-alpha2 61% | BLK 60% | CIT 100% | CLK1 88% | CLK2 75% | CSNK2A1 96.4% | CSNK2A2 99.7% | DDR1 52% | DDR2 52% | DYRK1A 85% | DYRK1B 81% | EPHB1 58% | FLT3-autoinhibited 75% | FLT3 96.3% | GCN2(Kin.Dom.2,S808G) 88% | HIPK1 79% | INSRR 53% | [1] 98.5% | [2] 54% | KIT 72% | LCK 71% | MAP3K4 52% | MEK5 78% | MERTK 56% | MLK1 93.8% | MLK2 89% | MLK3 87% | NEK11 86% | NEK2 70% | NEK3 89% | NEK5 99% | NEK6 99.6% | NEK7 99.7% | NEK9 90% | PAK3 69% | PIP5K1C 89% | PIP5K2C 90.3% | PKAC-beta 51% | [3] 91.7% | [4] 66% | SLK 63% | SRC 90.1% | STK16 86% | SYK 53% | TBK1 58% | [5] 82% | ULK2 51% | WEE2 85%
